This is a sample that favours compounds with a hit; in the whole collection about 5.3% have one here.
HIF activator – HIF pathway transcriptional activation. U2OS HRE-luciferase reporter, luminescence; normalized: DMSO 0%, desferrioxamine 100%. activation, % at 7.5 µM (by protocol). 0.32% of 300,000 active. AID 1910;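 active = mean activation of at least 10% of the iron chelator positive control signal, with at least half of replicates also reaching 10%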
ALR inh – human ALR oxidase inhibition via reduced H2O2; 3.8% of 290,000 active; purified ALR, DTT oxidation, H2O2 HRP-luminol luminescence; inhibition, % (concentration not given with the values);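 active = mean replicate inhibition above about 79%, with every replicate also reaching it, limit read from the data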
Target sequence (P55789 whole entry, looked up): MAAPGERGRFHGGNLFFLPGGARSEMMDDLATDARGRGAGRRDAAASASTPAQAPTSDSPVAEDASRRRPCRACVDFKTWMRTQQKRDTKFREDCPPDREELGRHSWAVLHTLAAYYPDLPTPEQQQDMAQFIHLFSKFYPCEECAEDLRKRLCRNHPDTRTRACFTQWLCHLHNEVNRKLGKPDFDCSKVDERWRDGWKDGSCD
PfM18AAP inh – blocks P. falciparum M18 aspartyl aminopeptidase; recombinant PfM18AAP, H-Glu-NHMec fluorogenic cleavage; inhibition, % at 7.35 µM; 1.2% of 290,000 active; AID 1822;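 active = inhibition above the campaign mean inhibition over all tested compounds plus 3 SD, cut at about 28% in these data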;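 note: 0% = plate median of test compound wells and 100% = 2 mM ZnCl2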
Mot1-301 SUMO – blocks SUMOylation pathway, rescuing yeast Mot1-301 growth; S. cerevisiae Mot1-301 growth rescue, ATP luminescence, 38.5C; percent above DMSO median, 100 means doubled; growth rescue, % at 18.8 µM; 1% of 320,000 active; AID 2716;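 active = every valid replicate shows activation above 250% relative to neutral control wells; inactive = the rest, any valid replicate at or below 250%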;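 note: OY570 slx delta 5 strain wells were the positive control but not used for scaling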
Mot1 SUMO dose – SUMO pathway inhibitors in yeast Mot1-301 growth | shares compounds with Mot1-301 SUMO | S. cerevisiae Mot1-301 galactose growth, ATP luminescence, 24 h; -100 = growth of slx-deleted rescue strain | growth activity, percent, % at 42 µM | 2,300 tested, under 10 active | AID 493004;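 active = Signal drops as the depositor expects, and the fitted half-maximal dose is no more than ten times the top valid tested dose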;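 note: more negative values mean stronger growth rescue toward the control strain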
* marks the source's active call; other numbers are inactive results.

Screening C=CCOc1ccccc1OCC(O)CNC(C)C (stereo not given) returned ALR inh -66 and Mot1-301 SUMO -10.
Screening CCOC(=O)C1=C(COC(=O)c2cc(Br)c(Br)s2)NC(=O)NC1C (stereo not given) returned HIF activator -2, ALR inh -8 and Mot1-301 SUMO -21.
Cc1ccc(S(=O)(=O)NCCC(=O)N2CCC(C)CC2)cc1 was read as ALR inh -3 and Mot1-301 SUMO -3.
For C/C(N)=C(/C#N)C(=O)COC(=O)c1ccc(NC(N)=O)cc1 the results were HIF activator 0, ALR inh 6, PfM18AAP inh 3 and Mot1-301 SUMO -8.
Screening CCCCN(Cc1ccc(C(=O)N[C@H](C(=O)O)C(C)C)cc1)C(=O)C(c1ccccc1)c1ccccc1 returned HIF activator 0 and Mot1-301 SUMO -10.
Screening Cc1cccc(OCCN2CSC(=S)N(C)C2)c1 returned HIF activator 0, PfM18AAP inh -28, Mot1-301 SUMO 372* and Mot1 SUMO dose 0.
`O=C(Nc1ccccc1)N1CCN(CCc2ccccc2)CC1` gave HIF activator 0, ALR inh -6, PfM18AAP inh -1, Mot1-301 SUMO 392* and Mot1 SUMO dose -1.
Screening Cn1cc(C(=O)N2CCCC(Nc3ccc(F)cc3)C2)c2ccccc21 (stereo not given) returned HIF activator 0, ALR inh 88*, PfM18AAP inh -1, Mot1-301 SUMO 662* and Mot1 SUMO dose 1.
COC(=O)CN(C(=S)Nc1ccc(F)cc1)C1CC(=O)N(c2ccccc2)C1=O (stereo not given) was read as HIF activator -1, ALR inh 7, PfM18AAP inh -1, Mot1-301 SUMO 653* and Mot1 SUMO dose 0.
CCN(CC)C(=O)Cn1c(=O)n(CCCC(=O)NCc2ccccc2)c(=O)c2sccc21 was read as HIF activator 0, ALR inh -5, PfM18AAP inh 2, Mot1-301 SUMO 539* and Mot1 SUMO dose 1.
`Cc1ccc(SCCC(=O)Nc2ccc(OCc3ccccc3)cc2)cc1` gave ALR inh -5, PfM18AAP inh -2, Mot1-301 SUMO 968* and Mot1 SUMO dose 0.
`CCC(C)(C)n1nnnc1C(c1cccnc1)N1CCC(Cc2ccccc2)CC1` (stereo not given) gave HIF activator 0, PfM18AAP inh 3, Mot1-301 SUMO 594* and Mot1 SUMO dose 1.
For CCc1ccccc1NC(=O)N1CCC(NC(=O)C(Cc2ccc(OC)c(OC)c2)NC(C)=O)CC1 (stereo not given) the results were HIF activator 0, ALR inh -6, PfM18AAP inh 0 and Mot1-301 SUMO 81.
`COCCn1c(SCC(=O)N2CCCC2)nnc1-c1ccoc1C` gave HIF activator 1, ALR inh -14, PfM18AAP inh 2, Mot1-301 SUMO active and Mot1 SUMO dose 0.
O=C(Nc1cc(S(=O)(=O)N2CCOCC2)ccc1N1CCOCC1)c1ccccc1Cl was read as ALR inh -3 and Mot1-301 SUMO 13.
Cc1cccc(Cn2c(C(=O)OC(C)C)cc3c2ccn3C)c1 was read as HIF activator -1, ALR inh -5, PfM18AAP inh 3, Mot1-301 SUMO active and Mot1 SUMO dose 1.
Screening CC1(C)Cc2nc3sc4c(OCc5ccccc5)ncnc4c3cc2CO1 returned HIF activator 1, ALR inh 0, PfM18AAP inh 0, Mot1-301 SUMO active and Mot1 SUMO dose 1.
For COCCNCc1ccccc1 the results were HIF activator 0, ALR inh -8, PfM18AAP inh 1, Mot1-301 SUMO 647* and Mot1 SUMO dose 0.
COc1ccc2c(c1)OC[C@H]1[C@H]2N2C(=O)c3cc(OC)c(OC)cc3NC(=O)[C@@]2(C)[C@H]1c1ccccc1 was read as ALR inh -7, Mot1-301 SUMO 485* and Mot1 SUMO dose -1.
Screening COc1ccc(N=c2scc(-c3ccc(S(=O)(=O)N4CCOCC4)cc3)n2CCCO)cc1 returned PfM18AAP inh 3.
Screening O=C(NCc1ccncc1)/C(=C/c1cccc([N+](=O)[O-])c1)NC(=O)c1ccccc1 returned HIF activator 0, ALR inh -2, PfM18AAP inh -17 and Mot1-301 SUMO -8.
